Screening data from PubChem BioAssay.
DT40 TDP1 no CPT – qHTS for Inhibitors of human tyrosyl-DNA phosphodiesterase 1 (TDP1): qHTS in cells in absence of CPT | DT40 Tdp1-/- hTDP1 cells, no CPT, ATP luminescence, 48 h | Potency, µM (titrated, usually from 46.2 µM), without a hit: top-dose activity change, negative = growth inhibition, usual class: inhibitors | 15% of 420,000 active; also: potency is read from the fitted curve at half-maximal effect; % is scaled to controls: 0 for no effect and ±100 for the full control effect; nearly all actives have a fitted effect of over 55% in size
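Compound effects on proliferation are scored in DT40 Tdp1-/-;hTDP1 cells in the absence of CPT. ATP levels (CellTiter-Glo luminescence) are recorded after a ≥48 hr, 37 °C incubation.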
TDP1 cell CPT – qHTS for Inhibitors of human tyrosyl-DNA phosphodiesterase 1 (TDP1): qHTS in cells in presence of CPT | 12% of 420,000 active | Potency, µM (doses to about 46.2 µM), for inactives: at the top dose activity change, negative = growth inhibition, hits mostly inhibitors | chicken DT40 Tdp1-/-;hTDP1 cells + 20 nM CPT, ATP luminescence, 48 h; also: potency is read from the fitted curve at half-maximal effect; % is scaled to controls: 0 for no effect and ±100 for the full control effect; nearly all actives have a fitted effect of over 55% in size
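Chicken DT40 Tdp1-/- cells complemented with human TDP1, 400 cells/well, exposed to compounds plus 20 nM camptothecin for at least 48 h at 37 C; viability read as ATP content by CellTiter-Glo luminescence.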
SW480 rereplic – A quantitative high throughput screen for small molecules that induce DNA re-replication in SW480 colon adenocarcinoma cells | AID 624297, 2012 | Potency, µM (doses to about 46.1 µM), for inactives: at the top dose re-replication activation, usual class: activators | SW480 DNA re-replication, Hoechst DNA content imaging, 48 h | 1.8% of 340,000 active; also: potency is read from the fitted curve at half-maximal effect; % of control where 0% means no effect; nearly all actives have a fitted effect of over 55% in size
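Per well, 250 cells were exposed to pinned compound for 48 hr. Nuclear DNA was visualised with Hoechst (40 min, 37 C) and total object intensity recorded by fluorescence scanning.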
IL1B secr inh – qHTS for Inhibitors of Inflammasome Signaling: IL-1-beta AlphaLISA Primary Screen; activity change, % at 57.5 µM; THP-1 LPS/ATP IL-1B secretion, AlphaLISA, 16 h; active compounds read low; 4.7% of 360,000 active; AID 743279, 2014; in the data active = activity change below about -50%; inconclusive = mostly about -30% to -49%; also: % is scaled to controls: 0 for no effect and ±100 for the full control effect
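THP-1 cells pretreated 1 hr with compounds (up to 57.5 uM final), then stimulated with LPS (250 ng/mL final) plus ATP (1.25 mM final); secreted IL-1B measured by AlphaLISA after 16 hr, decreased signal indicating inhibition.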
BCR signal inh – qHTS Assay to Find Inhibitors of Chronic Active B-Cell Receptor Signaling; ABC-DLBCL IkBa-CBG/CBR reporter, luminescence ratio, 4 h; Potency, µM (doses to about 46.1 µM), inactives show at the top dose activity change, negative = inhibition, usual class: inhibitors; 0.05% of 340,000 active; active = well fitted inhibition curve with a large enough effect in the signal ratio, with a control signal flat, not every such curve was filed as active; inconclusive = small, poorly fitted or top-dose-only effect, or effect the other way, or a change in a side signal; the % refers to the signal ratio;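 also: potency is read from the fitted curve at half-maximal effect; plate controls were basal doxycycline-induced cells for no effect and cells given 10 µM MG132 for full effect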
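Compounds up to 46 uM were incubated four hours with TMD8 cells whose green CBG68 luciferase is fused to IkappaBalpha; red CBR luminescence normalised the signal, and concentration-effect curves were fitted to fusion, red and ratio data.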
MCF10A rerep – A quantitative high throughput screen for small molecules that induce DNA re-replication in MCF 10a normal breast cells | MCF 10A DNA re-replication, Hoechst nuclear intensity, 48 h | Potency, µM (series often up to 46.1 µM), for inactives: at the top dose activity, positive = re-replication, hits mostly activators | 2.9% of 350,000 active | AID 624296, 2012; also: potency is read from the fitted curve at half-maximal effect; % of control where 0% means no effect; nearly all actives have a fitted effect of over 50% in size
Numbers without * were called inactive; ? = inconclusive; nt = not tested or not shown; [ ] = another dose, or the depositor's remark. A selection: hits, their analogues and other compounds. The true share with any hit is near 19%. Unless noted, calls follow the shape of the dose curve; as a rule, active = well fitted curve in the direction sought with a large enough effect; inconclusive = small, poorly fitted or top-dose-only effect, or another doubt; inactive = no such curve, though single readings can be large; an effect the other way counts as inactive or inconclusive.

SMILES | DT40 TDP1 no CPT | TDP1 cell CPT | SW480 rereplic | IL1B secr inh | BCR signal inh | MCF10A rerep
Cc1cc(OC2CCCCC2)nc(NCc2ccccc2)n1 | 5% | 4% | -13% | nt | ? | -14%
Cc1noc(C)c1C(=O)N1CCC[C@@]2(CCN(Cc3cc(C(F)(F)F)cc(C(F)(F)F)c3)C2)C1 | ? | -8% | nt | nt | nt | nt
COc1ccc(C(NC(=O)c2ccc(-c3ccccc3)cc2)c2ccccc2)cc1 (configuration not stated) | 13µM* | 13µM* | -1% | 5 | 3% | 5%
Cc1ccc(C)c(OCc2cc(C(=O)N(C)Cc3nccs3)no2)c1 | -14% | -28% | 5% | -16 | 5% | 10%
C=C(C)C(COc1c2occc2cc2ccc(=O)oc12)OC(C)(C)C(O)COc1c2occc2cc2ccc(=O)oc12 (configuration not stated) | 15µM* | 13µM* | ? | -4 | 0% | -10%
CC1CC(C)CN(S(=O)(=O)c2ccc(NC(=O)CN3C(=O)NC(C)(c4ccccc4)C3=O)cc2)C1 (configuration not stated) | -2% | -7% | -3% | 1 | -5% | 4%
Cc1ccc2c(=O)n3c(nc2c1)C(C)NC(=O)c1cccnc1-3 (configuration not stated) | -4% | -19% | nt | 31 | nt | nt
CC(C)Cn1cnc2c(SCc3ccccn3)nc(N)nc21 | -18% | 4% | -13% | -14 | nt | -25%
COc1ccc(S(=O)(=O)N2CCC[C@H]2C(=O)N2CCC[C@H]2C(=O)NCc2ccc(F)cc2F)cc1C | 18µM* | ? | nt | 18 | nt | nt
COc1cccc(C(NC(C)=O)c2nc(-c3ccncc3)cs2)c1 (configuration not stated) | ? | -21% | nt | 17 | nt | nt
CC(C)(C)c1ccc(-n2nc(C(N)=O)c(O)cc2=O)cc1 | ? | ? | ? | 10 | 5% | 23%
CCN(CC)c1ccc2cc(C(=O)c3cccs3)c(=O)oc2c1 | ? | 18µM* | nt | -52* | nt | nt
COC(=O)CSc1nnc(COc2ccc([N+](=O)[O-])cc2)n1C | 21% | 13% | -1% | -4 | 1% | -13%
Cc1cccc(C(=O)N=c2c(C#N)cc3c(=O)n4cccc(C)c4nc3n2Cc2ccco2)c1 | ? | 21µM* | 23µM* | 13 | 29% | 18µM*
O=C(CN1C(=O)NC2(CCCC2)C1=O)N1CCN(c2cccc(C(F)(F)F)c2)CC1 | 21µM* | ? | 1% | -3 | -5% | -1%
COc1ccc(NCc2nnc(SCC(=O)c3ccc(OC)cc3)o2)cc1 | 16µM* | ? | ? | -5 | -2% | ?
Cc1cccc(/C=N/n2c(C)nc3ccccc3c2=O)c1 | ? | -7% | 28% | -7 | 4% | 1%
CCN(CC)c1ccc(S(=O)(=O)N2CCOCC2)cc1NC(=O)CNCc1cccc(Cl)c1 | 15µM* | 18µM* | 8% | -6 | nt | 4%
CCOC(=O)C1(C)CCCN1C(=O)c1ccc(F)c(Cl)c1 (configuration not stated) | ? | ? | nt | 18 | nt | nt
Cc1cc(CN(Nc2ccccc2)c2ccccc2)cc(C)n1 | 15µM* | ? | nt | 44 | nt | nt
CC(C)c1ccc(NC(=O)C2CCCN(S(=O)(=O)c3cccc4nsnc34)C2)cc1 (configuration not stated) | 10µM* | 4.6µM* | nt | nt | nt | nt
CCn1c(SCC(=O)NNC(=O)c2ccc(C)cc2)nnc1-c1ccncc1 | 21µM* | -26% | -34% | 15 | nt | -185%[0.0737 µM]
Cc1cnc(C)c(Nc2nc(C(N)Cc3ccc(F)cc3)cs2)n1 (configuration not stated) | ? | 26µM* | nt | -20 | nt | nt
O=C(Nc1ccc2nc(C3CC3)n(Cc3ccc(F)cc3)c(=O)c2c1)c1ccco1 | ? | 20µM* | -8%[9.22 µM] | -51* | ? | ?
COc1cc(C(=O)c2ccc3c(c2)OCO3)cc(OC)c1OC | 5.2µM* | 2.6µM* | 2.1µM* | 23 | nt | ?
SMILES | DT40 TDP1 no CPT | TDP1 cell CPT | SW480 rereplic | IL1B secr inh | BCR signal inh | MCF10A rerep
Cn1c(NCc2ccco2)nc2c1c(=O)n(Cc1ccc(Cl)cc1)c(=O)n2C | 18µM* | ? | 1% | -24 | 2% | ?
Cc1cc2ccccc2n1CCNC(=O)c1cccc(Br)c1 | 12µM* | 21µM* | nt | nt | nt | nt
O=C(CCSc1ccc(F)cc1)NNC(=O)c1ccccc1Cl | 5% | -18% | ? | 67 | 3% | 4%
CCS(=O)(=O)N1CCc2cc(C(=O)NCc3ccccc3OC)ccc21 | ? | -9% | nt | nt | nt | nt
COC(=O)c1ccc(C23CC4(C2)[C@H](CN(Cc2ccc(-c5ccccc5)cc2)[C@@H]4c2ccccc2)C3c2ccc(Cl)nc2)cc1 (some centres not stated) | -13% | -1% | 2%[9.22 µM] | 5 | ? | 12%
CCN(Cc1ccccc1)c1ccc(/C=N/NS(=O)(=O)c2ccc(C)c([N+](=O)[O-])c2)cc1 | 23µM* | ? | 20% | 0 | 12% | 23%
Cc1cc(C(=O)N2CC(C)CC(C)C2)n(-c2ccccc2)n1 (configuration not stated) | 8.2µM* | 10µM* | -3% | -9 | 0% | 6%
COc1ccc(OCC(=O)Nc2nnc(C)s2)cc1 | -1% | -3% | -2% | 0 | -2% | 0%
CSCCC(NC(=O)c1ccc(Cl)c([N+](=O)[O-])c1)C(=O)N1CCN(C/C=C/c2ccccc2)CC1 (configuration not stated) | ? | 18µM* | 2% | -103* | ? | 18µM*
CCn1c(=O)c(CCC(=O)NCCN2CCOCC2)c(C)c2c(C)nn(-c3cccc(C)c3)c21 | 16µM* | ? | 0% | -5 | 7% | 9%
CC1(C(=O)NS(=O)(=O)c2ccc(Br)cc2)CCN1C(=O)CCC1CCCC1 (configuration not stated) | -7% | -10% | nt | 41 | nt | nt
COc1ccc(C(=O)O/N=C2\C(=O)N(C)c3ccccc32)cc1 | 5.8µM* | 7.3µM* | -3% | 2 | nt | -3%
CC(=O)Nc1ccc(S(=O)(=O)NCCc2csc3nc(-c4ccc(Cl)cc4)nn23)cc1 | 16µM* | 21µM* | nt | nt | 11% | nt
COc1cccc2c1C(=O)c1c(O)c3c(c(O)c1C2=O)C[C@](O)(C(=O)CO)C[C@@H]3O[C@H]1C[C@H](N)[C@@H](O)[C@H](C)O1 | nt | nt | -8% | nt | nt | -4%
COc1ccc(C2NCCc3cc(OC)c(OC)cc32)cc1OC (configuration not stated) | -16% | -21% | 4% | -3 | ? | 0%
